PubChem BioAssay AID1508600 (Functional Genomics Laboratory (NCATS/FGL), 2020)
In all, about 53,000 sequences went through this assay and about 3,700 (7%) were called active.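 How the source made its calls: active means gene knockdowns whose robust z-score for IL-1 alpha signal is at least 2 or at most -2, so actives lie on both sides; inactive means the rest.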 Shown is part of a subset that was picked to be rich in actives.

Assay: Components of the Cytosolic LPS Sensing Pathway: Gene Identification via Genome-wide siRNA Screen
Details: RAW264.7 macrophages, IL-1a HTRF, actives lie on both sides, screened at 100 nM (by protocol), cells primed 5 h with Pam3CSK4 first
Text: Non-canonical inflammasome activation by cytosolic LPS is a critical component of the host response to Gram-negative bacterial infection, however we lack a comprehensive understanding of the cellular processes that control this pathway. Here we describe a genome-wide siRNA screen to identify genes regulating the mouse macrophage IL-1 alpha response to cytosolic LPS.
RAW264.7 cells were maintained in complete DMEM media, comprising DMEM with 4.5 g/L glucose, 10% FBS (Gemini Bio-Products, West Sacramento, CA), 2 mM Glutamine (Lonza) and 20 mM HEPES (Lonza), hereafter complete DMEM.
The RNAi screen was conducted in 384-well format using the Ambion Silencer Mouse Genome siRNA Library (#4391425), which consists of three unique, nonoverlapping, nonpooled siRNAs for each of 17,000 gene targets. siRNA reagents ([…]) were stamped into 384-well white flat-bottom microplates (Corning, 3570) using a Velocity11 VPrep liquid handling system (Agilent) integrated into a BioCel robotic platform (Agilent) in columns 1-22, leaving columns 23-24 empty for negative (Ambion, Negative control #1) and positive (mouse Casp4) controls, respectively. The median value of each plate's negative control column was used to normalize sample wells, and the positive control was used to assess transfection efficiency and assay performance.
Lipofectamine RNAiMAX Transfection Reagent ([…]; Invitrogen) was added in […] serum-free, antibiotic-free media to plate wells using a Thermo Scientific Matrix WellMate and Microplate Stacker. Plates were incubated for 45 min at room temperature to allow for the sufficient formation of siRNA-lipid complexes. Cells were seeded at a density of 1x10^4 cells per well in 20 microL media containing 20% (vol/vol) FBS without antibiotics. The final concentration of siRNA in each well was 100 nM. Cells were cultured for 48h at 37 degrees C in 5% CO2 before addition of […] of TLR ligand Pam3CSK4 for 5 hours. The medium was then removed, replaced with […] growth media and cell were transfected with […] of LipidA and TransIT-TKO (Mirus) for 24 hour. At the end of the LipidA treatment, […] of supernatant was transferred to a 384 Greiner Bio-one non-binding low volume plate and […] of IL-1a HTRF reagent (Cisbio, 62MIL1APEH) was added and incubated at room temperature overnight. The plates were read on an EnVision plate reader (PerkinElmer). Cell viability was measured by adding 20ul Cell Titer Glo to the original plate and running a luminescence read on the EnVision. The quantified IL-1a signal for each siRNA gene-targeted well was divided by the median of the negative control wells and multiplied by 100 to achieve a negative control normalized value for each well/siRNA. This normalized value was then used to generate a robust z-score by first taking the log of each value and then by subtracting the median and dividing by the […].

z-score, active:
CCGAAAAAUAUGUUUUCCGTT against Mettl4 2.87
CCACUUUCUAGAAAUCCUATT against Tmem41a -2.14
GGCAUUUGACUUUAUUGCATT against Nit1 3.54
GGUUGUAAUAGCCUUAGCCTT against Rassf8 -2.87
GCACAUUUAUCCCGGUGUATT against Pnpla2 -2.01

z-score, inactive:
GGUGUUCUGUAUCUUGUUCTT against Ndn 0.572
CCUGGAAUCUGUCCCUCAUTT against Olfr262 -0.161
GGAAACGAGUUGGAGACAATT against Gtpbp1 -1.03
GGUAGUUGUGCCAGAAAAATT against Garre1 0.0675
GGCUGAAUCGGCAUUUCCATT against Klhdc3 -0.184
GGAGACUGUCAGAAAGUUATT against Olfr1164 -0.769
GGAUGUCUCGGAACUAAGGTT against Med28 -0.571
GGCAAACUCGGGUAUACACTT against Mybpc1 0.394
GGGUUGGAACAAGGUAAUUTT against Usp16 -0.546
GGAAAAGAUAGAGUUACUUTT against Lrif1 0.484
GGCCAUUACCCAUGAGACUTT against Cd63 0.997
GGGAAGCUAAUAAAAGCACTT against Rgs20 -0.902
GAUUGUGCCUUAUCUCUAATT against Vmn1r203 1.28
GGCUCACGCUCGUUACCUATT against Nwd1 -1.86
GGCCACAGAGCCAAAGAUUTT against Cdca7 0.808
GGCGUGUCUUGAUAGAAAUTT against Tesmin 0.652
GGAAAUGAAUGGAAAUAGUTT against Ino80c -0.192
GCCCAUUAUGGUUAAAGAATT against Ccnb3 -0.311
GCUGCGUCCUAUGAGUUUATT against Drg2 1.72
GGUUCAAGGCAACACUGUGTT against Ankrd13d -1.54
GGGCAACUGUACGUACCAUTT against Cd93 0.0137
GGAUCAACGAGGUAAAGUCTT against Itga8 0.101
GGACAUGAAAGAAACGGUGTT against Bbc3 -0.282
GGUUUAUAGGCCUUCUUCCTT against Flot2 -0.763
GCUCAAAAAACCGAAAUGATT against Cd274 -1.03
